HIF act: HIF pathway transcriptional activation; 300,000 tested, 0.32% active; AID 1910; activation, % at 7.5 µM (by protocol); U2OS HRE-luciferase reporter, luminescence; normalized: DMSO 0%, desferrioxamine 100%;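 active = mean activation of at least 10% of the iron chelator positive control signal, with at least half of replicates also reaching 10%; inconclusive = mean and replicate majority disagree about reaching 10%; inactive = mean and most replicates under 10%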
Wee1 stabilizer: human Wee1 degradation inhibition, primary screen; P30291; HeLa Luc-Wee1K328M stability, luciferase luminescence; 100% = proteasome inhibitor MG132 effect; reporter increase, % at 5 µM; 220,000 tested, 1.2% active; AID 1321;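 active = activation above the mean of all tested compounds plus 3 SD, set per screening run, cut at about 8.8% in these data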;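 note: cells exposed to compound for 20 h before luminescence read; 0% = DMSO alone and 100% = MG132 at 30 µM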
Target sequence (P30291 whole entry K328M): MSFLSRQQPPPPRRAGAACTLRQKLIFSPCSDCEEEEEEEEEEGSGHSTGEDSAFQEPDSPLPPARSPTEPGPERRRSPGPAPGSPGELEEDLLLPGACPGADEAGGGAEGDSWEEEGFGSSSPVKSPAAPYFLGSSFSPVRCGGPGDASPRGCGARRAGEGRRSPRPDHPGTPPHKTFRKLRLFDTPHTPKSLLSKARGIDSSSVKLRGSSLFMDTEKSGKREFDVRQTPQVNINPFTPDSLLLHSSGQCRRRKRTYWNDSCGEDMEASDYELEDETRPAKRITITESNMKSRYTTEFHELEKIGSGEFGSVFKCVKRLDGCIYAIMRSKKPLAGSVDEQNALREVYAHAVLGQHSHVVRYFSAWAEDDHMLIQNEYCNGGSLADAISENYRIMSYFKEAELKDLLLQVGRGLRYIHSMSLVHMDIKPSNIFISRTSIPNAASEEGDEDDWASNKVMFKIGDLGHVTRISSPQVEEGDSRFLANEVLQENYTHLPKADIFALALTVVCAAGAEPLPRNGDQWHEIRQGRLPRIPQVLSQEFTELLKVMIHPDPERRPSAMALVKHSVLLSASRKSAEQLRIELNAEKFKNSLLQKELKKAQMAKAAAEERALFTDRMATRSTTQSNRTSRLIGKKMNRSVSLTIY
Platelet DG rel: modulates dense granule release in human platelets. human platelet-rich plasma, SFLLRN dense granule ATP release, luminescence. 300,000 tested, 0.22% active. AID 1663. inhibition, %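 (compounds screened at 7.5 µM in platelet-rich plasma)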;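 active = mean replicate score, as percent of positive control, at or above 50; inconclusive = mean below 50 but at least one replicate at or above 50; inactive = mean and every replicate below 50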
KLF5 inhibitor: inhibitors of KLF5 expression | inhibition, % at 5 µM | 290,000 tested, 0.23% active | DLD-1 KLF5 promoter-luciferase reporter, luminescence;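 active = inhibition above a per-plate limit of that plate's mean compound inhibition plus 3 SD, cut at about 60% in these data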;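 note: 0% = DMSO wells and 100% = LY294002 at 200 µM; higher means less KLF5 promoter-driven luciferase light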
aSyn 5UTR inh: 5' untranslated region of α-synuclein, MLPCN primary screen; alpha-synuclein 5'UTR reporter, inhibitor activity; inhibition, % (tested at 7.5 µM); 300,000 tested, 0.82% active; AID 1813; in the data active = inhibition above about 60%; inconclusive = no clear call, values can overlap the other calls;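 note: H4 neuroglioblastoma cells stably carrying SNCA 5'UTR luciferase fusion; 0% = DMSO wells and 100% = positive control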
Numbers without * were called inactive; u = inconclusive; x = no result given. Hits are enriched below; roughly 2.1% of the tested compounds scored in any of these assays.

SMILES | HIF act | Wee1 stabilizer | Platelet DG rel | KLF5 inhibitor | aSyn 5UTR inh
CCc1nnc(NC(=O)c2cc(S(=O)(=O)N(C)c3ccc(OC)cc3)ccc2Cl)s1 | 0 | x | 6 | -28 | 3
Cc1cccc(NC(=O)C(=O)NCC2CCCO2)c1 (centres undefined) | 2 | 8.8* | 2 | -123 | -92
CCOc1ccc(-c2nnc(SCC(=O)Nc3ccc4c(c3)c3ccccc3n4CC)n2N)cc1 | -7 | 0 | -2 | -2 | 84*
CC(=O)Nc1ccc(CN2CCCN(C)CC2)cc1 | 0 | x | 0 | -11 | 0
COc1ccc(CC(=O)NNC(=S)NCC2CC2)cc1OC | 30* | 1 | -7 | -26 | 13
Cc1cc(C(=O)O)oc(=O)c1 | 219* | 4 | 4 | 20 | -7
CC(C)CC(=O)Nc1cccc(NC(=O)c2ccccc2Cl)c1 | 0 | -3 | 92* | -18 | -1
CCO[C@H]1OC(C(=O)NCc2nc3ccccc3[nH]2)=C[C@@H](c2ccccc2)[C@@H]1CCCO | 0 | 1 | 5 | -15 | 5
CCC(=O)N1CCN(c2ccccc2NC(=O)c2cccs2)CC1 | 0 | x | -4 | -34 | 9
COc1cc(C(=O)Oc2c(CN3CCOCC3)cc(Cl)c3cccnc23)cc(OC)c1OC | 0 | 1 | 0 | 0 | 78*
CC1CCN(CCNC(=O)c2ccc3c(=O)n(Cc4ccc(Cl)cc4)c(=S)[nH]c3c2)CC1 | -3 | x | -7 | -6 | 98*
C/C(=N\NC(=O)c1ccccc1Cl)c1ccccn1 | 0 | x | -1 | 36 | 82*
Cc1ccc(Sc2ncccc2COC(=O)NC(C)C)cc1 | 1 | 6 | -2 | -36 | -89
CCOC(=O)c1ccc(NC(=O)NNS(=O)(=O)c2cc(OC)ccc2OC)cc1 | 2 | x | -2 | -11 | -12
O=C(CCCCCn1nnc2ccccc2c1=O)Nc1ccccc1Cl | -28 | x | -11 | -37 | -13
CCOC(=O)c1c(-c2ccc(-c3ccccc3)cc2)csc1NC(=O)CNCCN(C)C | 2 | x | -5 | -10 | 101*
Cc1ccccc1C(=O)/C(C#N)=N/Nc1c(C)n(C)n(-c2ccccc2)c1=O | 0 | 5 | 15 | 30 | 79*
CN(C)CCCN=Cc1c(O)n(Cc2ccc3c(c2)OCO3)c(=O)c2ccccc12 | 1 | 0 | 12 | -4 | -25
COc1ccc(-c2nnc(NC(=O)c3ccc(S(=O)(=O)N4CCCc5ccccc54)cc3)o2)cc1 | 1 | -3 | -13 | 21 | 69*
CCN(CC)C(=O)c1ccccc1NC(=O)CN1C(=O)c2ccccc2S1(=O)=O | 0 | x | 0 | -13 | 15
O=c1c2ccc([N+](=O)[O-])c3cccc(c32)c2nc3ccccc3n12 | 0 | -4 | 8 | -9 | 79*
O=C(CSc1nnnn1Cc1ccccc1)Nc1ccccc1 | 0 | 9.3* | -1 | 2 | 7
O=C(Nc1ccc(S(=O)(=O)N2CCCC2)cc1)C1CCN(S(=O)(=O)c2ccc(F)cc2)CC1 | 0 | x | 11 | x | 17
O=C(NCCCN1CCOCC1)C1(c2ccccc2)CCCC1 | 0 | -1 | 70* | -41 | 19
O=C(CN1CCC(n2nnc3cc(C(F)(F)F)ccc32)CC1)Nc1ccc2c(c1)CCC2 | -2 | -2 | -3 | -29 | 28
SMILES | HIF act | Wee1 stabilizer | Platelet DG rel | KLF5 inhibitor | aSyn 5UTR inh
COc1ccc(/C=N/NC(=O)c2[nH]c3ccc(Br)cc3c2-c2ccccc2)c(C(=O)O)c1OC | 0 | 0 | -14 | 3 | -8
CC(=O)N1CC(C)Sc2ccc(S(=O)(=O)NC3CCCCC3C)cc21 (centres undefined) | 0 | x | 7 | -22 | 10
c1ccc(N2CCN(C3CC4CCC3C4)CC2)cc1 (centres undefined) | -1 | x | -1 | -6 | 2
CCOCCCNC(=S)Nc1ccc2nc(N3CCOCC3)cc(C)c2c1 | -34 | x | -12 | -51 | -29
Cc1ccc(CN2C(=O)/C(=C\c3ccc(C(=O)NCc4cccnc4)cc3)Oc3ccccc32)cc1 | 0 | -3 | -4 | -14 | 101*
CC1(C)CC(=O)C=C(NNC(=O)OC(C)(C)C)C1 | 0 | 0 | -1 | 7 | -5
CCOc1ccc(/C=N/NC(=O)c2ccoc2C)cc1OC | 3 | x | 50* | -71 | -110
Cc1ccc(N/N=C(\Cc2nc3ccccc3[nH]2)c2ccccc2)cc1 | x | 16* | x | 5 | x
Clc1ccc(-c2cccs2)nn1 | 0 | -4 | -4 | 12 | -14
CCOC(=O)N1CCN(C(=O)COC(=O)C2CCN(S(=O)(=O)c3ccc(C)c(C)c3)CC2)CC1 | 0 | x | 13 | x | 6
Cc1[nH]c2ccccc2c1C(Nc1nccs1)c1ccncc1 (centres undefined) | -2 | -5 | u | -3 | 12
CCCNC(=S)N1CCC(NC(=O)C2CCCCC2)CC1 | 0 | 10* | -1 | -8 | 22
CCOC(=O)c1c(C)c(C(=O)Nc2ccc3c(c2)OCCO3)c(C)n1C | 1 | 9.2* | 1 | -24 | -30
O=C(O)c1ccc(-c2noc(-c3cccc(F)c3)n2)cc1 | 1 | x | 40 | x | -96
COC(=O)c1ccc(C)c(NS(=O)(=O)c2ccc(OC)cc2)c1 | 0 | 0 | 12 | 53 | 82*
O=C(NCCCc1ccc(F)cc1)C1CCC(=O)N(CCN2CCOCC2)C1 (centres undefined) | 0 | x | 0 | -24 | 5
Cc1cc2cc(CNC(=S)NC3CCCCC3)ccc2[nH]1 | 0 | 9.9* | -2 | 10 | -13
CC(C)(C)c1ccccc1OCC(=O)NCc1ccccc1 | -2 | x | 3 | -33 | -1
Cc1cc(C)n(C(C)CC(=O)Nc2ccc(-c3ccno3)cc2)n1 (centres undefined) | 0 | x | -8 | 0 | -2
O=S(=O)(c1cccc(F)c1)N1CCCN(c2ccc(C(F)(F)F)cn2)CC1 | 0 | -2 | 6 | 14 | 7
O=C(Nc1ccccn1)c1ccc(-c2ccccc2)cc1 | -4 | x | 17 | 43 | 63*
CCOc1ccccc1CNC(=O)Cn1ccc2cc(S(=O)(=O)N3CCCC3)ccc21 | -1 | x | 7 | -16 | 3
Cc1nc2c(-c3ccc(Cl)cc3)c(C)[nH]n2c(=O)c1Cc1ccccc1 | 0 | -2 | 5 | 35 | 78*
Cc1nc(N)nc(N)c1CCCc1ccc(Cl)c(Cl)c1 | -2 | x | 4 | x | 92*
Cc1cc(OCC(=O)NC2CC(C)(C)NC(C)(C)C2)c2c(C)c(C)c(=O)oc2c1 | 0 | x | -12 | -15 | -38
SMILES | HIF act | Wee1 stabilizer | Platelet DG rel | KLF5 inhibitor | aSyn 5UTR inh
CCC1CN(C(=O)N2CCC(C(=O)Nc3ccccc3F)CC2)c2ccccc2O1 (centres undefined) | 0 | x | 0 | -13 | -1
CCOC(=O)C(=CNc1ccc(NC2=NCC(C)S2)cc1)C(=O)OCC (centres undefined) | 17* | 0 | 10 | -21 | 10
Oc1ccc(Br)cc1/C=N/NC(=S)NCCc1ccccc1 | 0 | x | 0 | -9 | 20
Cc1nonc1C(=O)N/N=C/c1ccccc1 | 0 | 0 | 46 | -16 | -11
COc1ccc(Cl)cc1NC(=O)CN1CCN(S(=O)(=O)N2CCCCC2)CC1 | -1 | x | -16 | 21 | 7
O=S(=O)(Nc1ccc(-c2csc(-c3ccccc3)n2)cc1)c1ccc(F)cc1 | 0 | 0 | 7 | -33 | -1
COc1cccc(/C=N/NC(=O)c2c(-c3ccccc3)noc2C)c1O | 1 | 0 | -9 | 48 | u

Screening data as filed in PubChem BioAssay.
